PRMT1 FP inh – PRMT1 methyltransferase inhibitors, primary screen, biochemical, fluorescence polarization; Protein arginine N-methyltransferase 1 (Homo sapiens), Q99873; recombinant PRMT1, activity-based probe fluorescence polarization; inhibition, % at 2.79 µM; actives 1.3% (n = 370,000); AID 652257, 2013;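 active = inhibition above about 21% made by adding two undisclosed values, limit read from the data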
TLR4 MyD88 comp – inhibitors of TLR4-MyD88 association in cells, primary screen, cell-based, HeLa CL3-4, BLA complementation, FRET ratio. HeLa CL3-4 TLR4/MyD88 BLA complementation. inhibition, % at 8.4 µM. actives 0.18% (n = 200,000). AID 861, 2007; in the data active = inhibition above about 25%
Target sequence (O00206 whole entry, looked up): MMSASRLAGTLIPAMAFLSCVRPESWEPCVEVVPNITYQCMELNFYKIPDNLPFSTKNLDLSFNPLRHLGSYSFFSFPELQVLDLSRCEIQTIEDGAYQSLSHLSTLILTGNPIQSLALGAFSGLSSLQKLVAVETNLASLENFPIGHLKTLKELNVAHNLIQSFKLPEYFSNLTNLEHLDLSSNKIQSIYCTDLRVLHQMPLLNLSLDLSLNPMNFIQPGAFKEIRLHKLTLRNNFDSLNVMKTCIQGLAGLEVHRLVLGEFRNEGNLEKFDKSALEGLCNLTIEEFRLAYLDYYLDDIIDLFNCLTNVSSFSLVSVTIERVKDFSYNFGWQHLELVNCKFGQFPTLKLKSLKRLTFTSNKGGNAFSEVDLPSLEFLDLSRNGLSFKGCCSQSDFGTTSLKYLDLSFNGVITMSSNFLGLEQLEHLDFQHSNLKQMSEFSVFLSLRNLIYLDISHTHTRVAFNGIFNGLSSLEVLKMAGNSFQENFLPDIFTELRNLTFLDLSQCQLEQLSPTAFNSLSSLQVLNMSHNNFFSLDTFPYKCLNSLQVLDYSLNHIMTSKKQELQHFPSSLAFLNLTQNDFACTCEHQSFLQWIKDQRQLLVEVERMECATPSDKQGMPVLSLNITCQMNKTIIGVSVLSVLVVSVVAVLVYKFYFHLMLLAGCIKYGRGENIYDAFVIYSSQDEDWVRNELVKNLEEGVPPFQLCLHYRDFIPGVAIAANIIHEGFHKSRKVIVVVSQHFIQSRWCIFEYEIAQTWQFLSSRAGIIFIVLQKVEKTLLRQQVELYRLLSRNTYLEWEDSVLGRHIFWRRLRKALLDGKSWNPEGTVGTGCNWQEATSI
Target sequence (Q99836 whole entry, looked up): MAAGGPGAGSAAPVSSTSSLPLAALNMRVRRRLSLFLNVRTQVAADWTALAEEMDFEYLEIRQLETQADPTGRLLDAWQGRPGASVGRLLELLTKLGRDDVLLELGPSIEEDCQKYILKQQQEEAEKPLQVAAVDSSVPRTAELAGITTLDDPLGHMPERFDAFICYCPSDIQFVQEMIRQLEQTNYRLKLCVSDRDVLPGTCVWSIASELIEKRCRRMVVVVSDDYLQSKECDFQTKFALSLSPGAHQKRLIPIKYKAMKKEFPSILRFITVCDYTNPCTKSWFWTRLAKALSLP
Exocytosis inh – LAMP-1 surface exposure blockers, TALL-104 cells – cell-based, flow cytometry, MLPCN library, primary screen | TALL-104 LAMP-1 surface exposure; cells stimulated with thapsigargin and PMA | inhibition, % at 10 µM | actives 0.66% (n = 360,000) | AID 651702, 2012;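 active = inhibition above about 55%, limit read from the data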
TLR9-MyD88 block – inhibitors of TLR9-MyD88 association in cells, primary screen, cell-based, CHO, BLA complementation, fluorescence; Toll-like receptor 9 (Homo sapiens) + Myeloid differentiation primary response protein …; inhibition, % at 4.98 µM; actives 0.21% (n = 340,000); CCF4 FRET ratio; AID 504734, 2011;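 active = inhibition above the mean over all tested compounds plus 3 SD, cut at about 21% in these data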
ABHD5-PLIN5 inh – ABHD5-PLIN5 interaction inhibitors, primary screen, cell lysate, split luciferase complementation, luminescence. Perilipin-5 (Homo sapiens) + 1-acylglycerol-3-phosphate O-acyltransferase ABHD5 (Homo …. Split G. princeps luciferase complementation, 4 h. inhibition, % at 4 µM. actives 0.78% (n = 360,000);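 active = inhibition above the mean inhibition across every tested compound plus 3 SD, cut at about 22% in these data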
NOD2-RIPK2 inh – NOD2-RIPK2 binding disruptors in cells, primary screen, fluorescence, CHO cells, BLA complementation; Receptor-interacting serine/threonine-protein kinase 2 (Homo sapiens), O43353; CCF4 ratio; inhibition, % at 4.98 µM; actives 0.38% (n = 360,000); AID 624267, 2012; in the data active = inhibition above about 21%
TLR9-MyD88 cf – TLR9-MyD88 association inhibitors, retest, confirmation, cell-based, CHO, BLA complementation, fluorescence, triplicate | inhibition, % at 4.98 µM | actives 51% (n = 680) | CCF4 FRET ratio | shares compounds with TLR9-MyD88 block;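 active = mean inhibition across three repeats above about 21% taken from the earlier screen, limit read from the data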;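 note: blue over green emission ratio reports constitutive TLR9 MyD88 association via BLA complementation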
BLA counter-1 – beta-lactamase reporter inhibitors in CHO cells, artefact control for TLR9-MyD88 binding inhibitor project, cell-based, fluorescence; shares compounds with TLR9-MyD88 block; actives 7% (n = 680); CHO-BLA cells, CCF4 FRET ratio, BLA reporter; inhibition, % at 4.98 µM;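 active = mean inhibition above a 50% cutoff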;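 note: counterscreen of TLR9-MyD88 hits on CMV-driven BLA in CHO-K1 cells; higher means less blue over green ratio so more BLA blockade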
TLR9 CHO tox – CHO cell viability loss – luminescence, single concentration, cytotoxicity control for TLR9-MyD88 binding inhibitor project | TLR9-MyD88 CHO cells cytotoxicity | inhibition, % at 4.98 µM | AID 588336, 2011 | actives 39% (n = 680) | shares compounds with TLR9-MyD88 block; in the data active = inhibition above about 11%
ABHD5 PLIN5 conf – ABHD5-PLIN5 interaction inhibitors, confirmation, biochemical, luminescence. shares compounds with ABHD5-PLIN5 inh. inhibition, % at 4 µM. actives 67% (n = 2,200). AID 651612, 2012; in the data active = inhibition above about 23%
HNF4 split-luc – HNF4 dimerization inhibitors, counter-screen for ABHD5-PLIN5 interaction inhibitor project, biochemical, split-luciferase complementation, luminescence | shares compounds with ABHD5-PLIN5 inh | inhibition, % at 4 µM | actives 77% (n = 2,200);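 active = mean inhibition across replicate wells exceeding the computed hit threshold, cut at about 13% in these data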;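 note: light from luciferase halves that rejoin when HNF4 fusion proteins dimerize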
NOD2-RIPK2 conf – NOD2-RIPK2 binding disruptors, retest, confirmation, fluorescence, CHO cells, BLA complementation, triplicate; actives 70% (n = 1,200); AID 624370, 2012; CCF4 FRET; inhibition, % at 4.98 µM; shares compounds with NOD2-RIPK2 inh;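 active = mean inhibition across replicates above a set limit taken from the earlier primary screen, cut at about 21% in these data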
BLA counter-2 – hits BLA reporter in NOD2-RIPK2 inhibitor counterscreen; CHO BLA reporter, CCF4 FRET ratio; actives 57% (n = 1,200); inhibition, % at 4.98 µM; shares compounds with NOD2-RIPK2 inh; AID 624371;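 active = mean inhibition above the low-control mean inhibition plus three low-control SD, cut at about 11% in these data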
Large screens that a line does not name were inactive (follow-up assays come after a bar, where shown). A selection: hits, their analogues and other compounds. The true share with any hit is near 2.6%.

CCC/C(C#Cc1ccc(N(C)C)cc1)=C1/c2ccccc2C(=O)N1c1ccccc1	TLR9-MyD88 block 29, NOD2-RIPK2 inh 40 (no result: TLR4 MyD88 comp) | TLR9-MyD88 cf 56 | BLA counter-1 57 | TLR9 CHO tox inactive | NOD2-RIPK2 conf 49 | BLA counter-2 60
Cn1c(=O)[nH]c(=O)c2c1nc([N+](=O)[O-])n2Cc1ccccc1	TLR9-MyD88 block 22, ABHD5-PLIN5 inh 24, NOD2-RIPK2 inh 59 (no result: TLR4 MyD88 comp) | TLR9-MyD88 cf 26 | BLA counter-1 inactive | TLR9 CHO tox 99 | ABHD5 PLIN5 conf 62 | HNF4 split-luc 59 | NOD2-RIPK2 conf 31 | BLA counter-2 inactive
COc1ccc(C#Cc2ccc3c(=O)c4ccccc4n(C)c3c2)cc1	none (no result: PRMT1 FP inh, TLR4 MyD88 comp, Exocytosis inh, ABHD5-PLIN5 inh, NOD2-RIPK2 inh)
O=c1oc2ccccc2c(Cl)c1CN1CCCCC1	TLR9-MyD88 block 23, NOD2-RIPK2 inh 40 | TLR9-MyD88 cf 75 | BLA counter-1 inactive | TLR9 CHO tox 96 | NOD2-RIPK2 conf 95 | BLA counter-2 14
CC(=O)Nc1cccc(C2=CC(c3ccco3)n3ncnc3N2)c1 (configuration not stated)	none (no result: PRMT1 FP inh, Exocytosis inh, TLR9-MyD88 block, ABHD5-PLIN5 inh, NOD2-RIPK2 inh)
Cc1ccccc1-n1sc2cc(F)ccc2c1=O	PRMT1 FP inh 88, Exocytosis inh 71, TLR9-MyD88 block 36, ABHD5-PLIN5 inh 91, NOD2-RIPK2 inh 34 | TLR9-MyD88 cf 21 | BLA counter-1 inactive | TLR9 CHO tox 100 | NOD2-RIPK2 conf 47 | BLA counter-2 19
O=c1c2cc(F)ccc2sn1-c1ccccc1	PRMT1 FP inh 89, TLR9-MyD88 block 40, ABHD5-PLIN5 inh 99, NOD2-RIPK2 inh 48 (no result: TLR4 MyD88 comp) | TLR9-MyD88 cf 36 | BLA counter-1 inactive | TLR9 CHO tox 97 | NOD2-RIPK2 conf 50 | BLA counter-2 12
CNS(=O)(=O)c1cc(N(C)S(=O)(=O)c2ccc(C)cc2)c(C)cc1C	none
C=CCNC(=S)N(C)[C@H]1C[C@H]2c3cc(-c4ccccc4C)ccc3CCN2C[C@H]1[C@H](C)O	none (no result: TLR4 MyD88 comp, Exocytosis inh, TLR9-MyD88 block, ABHD5-PLIN5 inh, NOD2-RIPK2 inh)
COCc1[nH]nc2c1C(c1ccc(C)cc1)N(c1ccc(OC)cc1)C2=O (configuration not stated)	none (no result: TLR4 MyD88 comp, Exocytosis inh, TLR9-MyD88 block, ABHD5-PLIN5 inh, NOD2-RIPK2 inh)
COC(=O)CSc1nc(N)c2c3c(sc2n1)C(c1ccccc1)SC(c1ccccc1)C3 (configuration not stated)	TLR9-MyD88 block 25.8 (no result: PRMT1 FP inh) | TLR9-MyD88 cf inactive | BLA counter-1 inactive | TLR9 CHO tox inactive
CCC(NC(=O)CN1CCN(c2cccc(OC)c2)CC1)c1ccccc1 (configuration not stated)	none (no result: TLR4 MyD88 comp, Exocytosis inh, TLR9-MyD88 block, ABHD5-PLIN5 inh, NOD2-RIPK2 inh)
COC(=O)c1ccc(Cn2c(O)c(N=O)c3ccccc32)o1	TLR9-MyD88 block 26 | TLR9-MyD88 cf inactive | BLA counter-1 inactive | TLR9 CHO tox inactive
CCOC(=O)[C@@]12CCCC3=C1N(CCC3)C(=O)[C@H]2CC(=O)N1CCSCC1	none (no result: TLR4 MyD88 comp, Exocytosis inh, TLR9-MyD88 block, ABHD5-PLIN5 inh, NOD2-RIPK2 inh)
O=C(NCCN1C(=O)S/C(=C\c2ccc(Cl)c([N+](=O)[O-])c2)C1=O)C1=COCCO1	TLR9-MyD88 block 24, NOD2-RIPK2 inh 39 (no result: TLR4 MyD88 comp) | TLR9-MyD88 cf inactive | BLA counter-1 inactive | TLR9 CHO tox inactive | NOD2-RIPK2 conf 63 | BLA counter-2 inactive
CS(=O)(=O)c1sc2nc(-c3cccs3)cc(-c3ccccc3)c2c1N	PRMT1 FP inh 64.6, TLR9-MyD88 block 24.9 | TLR9-MyD88 cf inactive | BLA counter-1 inactive | TLR9 CHO tox inactive
Cc1cc(C)n(CC(O)Cn2c3ccc(Cl)cc3c3cc(Cl)ccc32)c(=O)n1 (configuration not stated)	none
Nc1c(C(=O)Nc2ccccc2F)sc2nc(-c3cccnc3)ccc12	TLR9-MyD88 block 38, NOD2-RIPK2 inh 21 (no result: TLR4 MyD88 comp) | TLR9-MyD88 cf 28 | BLA counter-1 inactive | TLR9 CHO tox inactive | NOD2-RIPK2 conf 46 | BLA counter-2 64
C[C@H]1C2CC(OC(=O)NCc3ccc(Cl)cc3)C(C2)[C@H]2CCCCN21 (some centres not stated)	none (no result: TLR4 MyD88 comp, Exocytosis inh, TLR9-MyD88 block, ABHD5-PLIN5 inh, NOD2-RIPK2 inh)
COc1ccc(NC(=O)C(c2ccnc3ccccc23)n2c(=O)c(-c3ccccc3)nc3ccccc32)cc1 (configuration not stated)	none (no result: TLR4 MyD88 comp, TLR9-MyD88 block)
CCC(C)Sc1ccc(-c2nc3cnccn3c2NC2CCCCC2)cc1 (configuration not stated)	TLR9-MyD88 block 35, NOD2-RIPK2 inh 27 (no result: TLR4 MyD88 comp) | TLR9-MyD88 cf 46 | BLA counter-1 inactive | TLR9 CHO tox inactive | NOD2-RIPK2 conf 65 | BLA counter-2 72
O=Nc1c(O)n(Cc2cccc(C(F)(F)F)c2)c2ccccc12	TLR9-MyD88 block 33 | TLR9-MyD88 cf inactive | BLA counter-1 inactive | TLR9 CHO tox inactive
CCOC(=O)n1c(=O)n(Cc2c(Cl)cccc2Cl)c2ccccc21	TLR9-MyD88 block 24, NOD2-RIPK2 inh 23 | TLR9-MyD88 cf inactive | BLA counter-1 inactive | TLR9 CHO tox inactive | NOD2-RIPK2 conf 29 | BLA counter-2 27
CCOC(=O)c1cc(C#N)c(=S)[nH]c1C	none

Compound activity deposited in PubChem BioAssay by several laboratories.
